# Screening results deposited in PubChem by several laboratories.
# NADH coupling: inhibition of NAD/NADH coupling enzymes, library profiling. coupled PK/LDH NADH assays, four targets. IC50, µM (top dose mostly 10 µM), without a hit: at the highest dose inhibition. actives 0.02% (n = 65,000);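 active = single-dose screening hits from any of four coupled enzyme assays that gave an IC50 when retested across doses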;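 note: the DPM-DC format reads NADH fluorescence rather than 340 nm absorbance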
# mHtt clearance: mutant huntingtin protein clearance. HeLa Exon1htt(103Q)mCFP, aggregate imaging; zero = plate's median compound well. inhibition, % at 1.5 µM. actives 0.42% (n = 47,000). AID 853;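 active = inhibition of aggregate fluorescence above about 70%, also judged a hit by eye on the cell image, limit read from the data, passing the limit was not always enough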;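 note: cells exposed to compound for three days before fixation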
# Abs 340nm: compounds absorbing at 340 nm; fold change at 10 µM; compound absorbance at 340 nm, fold over control; 65,000 tested, under 10 active;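 active = at 10 µM dose, initial 340 nm absorbance at least 2 fold that of control wells; inactive = change under 2 fold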;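 note: initial absorbance extrapolated from kinetic A340 decline of NADH oxidation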
# M1 agonist: agonists of M1 muscarinic receptor; CHO-M1 cells, Fluo-4 calcium fluorescence, agonist mode; stronger effect = higher value; B-score at 10 µM; actives 3% (n = 64,000); AID 626;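 active = fluorescence rise, raw or as B-score row- and column-corrected plate score, outside the 99.7% band of its plate's samples, either direction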
# M1 antag: M1 muscarinic receptor (rat) antagonism; B-score at 10 µM; CHO-M1 cells, Fluo-4 calcium, ACh EC80 antagonist mode; stronger effect = lower value; actives 3.4% (n = 64,000); P08482;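 active = calcium fluorescence response, raw or row-and-column corrected B-score, differing from the plate sample mean either way at a set confidence level, mostly lower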
# Target sequence (P08482 whole entry, looked up): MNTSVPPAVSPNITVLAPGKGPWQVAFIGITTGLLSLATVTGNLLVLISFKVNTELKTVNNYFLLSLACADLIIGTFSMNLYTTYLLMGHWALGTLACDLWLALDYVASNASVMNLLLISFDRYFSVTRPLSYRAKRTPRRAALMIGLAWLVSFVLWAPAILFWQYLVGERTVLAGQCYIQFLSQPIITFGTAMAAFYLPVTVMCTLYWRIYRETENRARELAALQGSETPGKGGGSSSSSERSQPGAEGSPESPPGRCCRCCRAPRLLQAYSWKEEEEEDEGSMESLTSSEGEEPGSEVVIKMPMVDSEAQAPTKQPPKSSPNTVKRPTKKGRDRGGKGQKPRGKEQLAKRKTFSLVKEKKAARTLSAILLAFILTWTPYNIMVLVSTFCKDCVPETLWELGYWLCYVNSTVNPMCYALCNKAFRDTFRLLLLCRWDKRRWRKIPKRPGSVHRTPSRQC
# Autofluor 339: intrinsic fluorescence of library compounds, ex339/em460 – biochemical, MLSMR library, data from DPM-DC assay, artefact control, profiling panel | compound autofluorescence, ex339/em460 nm, NADH buffer; stronger effect = higher value; 1 = no-compound wells, NADH background | fluorescence fold increase at 10 µM | actives 5.5% (n = 65,000);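 active = at 10 µM, mean starting fluorescence two-fold or more over control wells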;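 note: signal is the first read of a kinetic run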
# M1 antag confirm: confirmation of rat M1 muscarinic receptor antagonists. actives 43% (n = 1,700). shares compounds with M1 antag. CHO-M1 cells, Fluo-4 calcium, ACh EC80 antagonism; stronger effect = lower value. calcium response (max-min fluorescence) at 10 µM;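 active = calcium response below the same-plate mean of wells given acetylcholine alone at its 80%-effect dose, minus 3 SD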;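 note: raw fluorescence intensity difference in arbitrary instrument units and not normalized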
# mGluR4 antag: mGluR4 (human) activity, M1 antagonist secondary assay; shares compounds with M1 antag; CHO-mGluR4 calcium flux, Fluo-4 fluorescence, glutamate EC80; stronger effect = lower value; AID 678; actives 0.9% (n = 1,700); fluorescence response (max-min) at 10 µM;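 active = fluorescence response below the plate's average for near-maximal glutamate wells, less 3 SD of those wells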;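 note: raw unnormalized fluorescence span taken in the window right after glutamate addition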
# An asterisk follows results filed as active; / = not tested or not shown. Shown are actives, neighbours in structure and some others; about 9.3% of the full set was active somewhere.
SMILES,NADH coupling,mHtt clearance,Abs 340nm,M1 agonist,M1 antag,Autofluor 339,M1 antag confirm,mGluR4 antag
O=C1CC(O)(C(F)F)Oc2ccc3ccccc3c21 (configuration not stated),10%,-22,1,-0.78,-2.6*,3.7*,600,271
Cc1ccc(C(C(=O)NC2CCCCC2)N2CCCC2)cc1 (configuration not stated),4%,/,1,-1,-3.8*,1.1,461*,253
O=C1c2ccccc2C(=O)N1CC1=CCS(=O)(=O)C1,7%,13,1,-0.4,-2*,1.1,531,202
Cn1c(=O)c2c(nc(Sc3ncccn3)n2Cc2ccc(Cl)cc2)n(C)c1=O,5%,-213,1,-0.99,0.2,1.1,/,/
CN(C)S(=O)(=O)c1ccc(/C(O)=C2/C(=O)C(=O)N(CCN3CCCCC3)C2c2cccnc2)cc1 (configuration not stated),2%,/,1.1,0.047,-0.44,1,/,/
COc1ccc(CCn2c(SCC(=O)Nc3cc(C)on3)nc3ccsc3c2=O)cc1OC,13%,-15,1,2.9,-1.7*,0.95,596,212
O=c1[nH]c(=O)n(CCO)c2nnn(Cc3ccccc3)c12,9%,19,1,-1.3,-3.3*,1.1,579,244
CC(=O)N(Cc1ccccc1)c1ccc(C(=O)O)cc1,1%,-7,1,-0.26,-2*,1.1,16*,232
Cc1cc2oc(=O)cc(CN3CCN(Cc4ccc5c(c4)OCO5)CC3)c2cc1C,3%,/,0.99,-0.91,-0.56,1.1,/,/
COc1ccc(C(c2nnnn2Cc2ccc(F)cc2)N2CCN(c3ccc(OC)cc3)CC2)cc1 (configuration not stated),8%,/,0.98,0.8,-3.8*,1.1,661,168
O=S(=O)(c1ccccc1)N1CCN(C2CCN(Cc3ccccc3)CC2)CC1,2%,-49,1,0.45,-7.5*,1.1,244*,172
Cc1ccc(C(C(=O)NC2CCCC2)N(Cc2cccnc2)C(=O)c2snc(C(N)=O)c2N)o1 (configuration not stated),13%,/,1.1,-0.028,-0.32*,2.6*,600,221
C1CCN=C(Nc2nc3c(s2)CCCC3)CC1,2%,3,1,0.86,-6.4*,1,468*,207
CCOC(=O)c1ccc(NC(=O)NC(C)C2CCCO2)cc1 (configuration not stated),1%,36,1,-0.64,-0.2,1.1,/,/
Cc1oc2c(C)c3oc(=O)c4c(c3cc2c1C)CCCC4,5%,/,1.1,0.5,0.17,1.5,/,/
O=C(c1ccc2c(c1)N(Cc1ccccc1)C(=O)CS2)N1CCOCC1,4%,/,1,0.22,-0.036,1.1,/,/
O=C(Nc1ccccc1Cl)N1CCN(c2ccc3nnc(-c4ccccc4)n3n2)CC1,6%,/,1,1.5,-1,1.1,/,/
O=c1[nH]c2cc3c(cc2cc1CN(CC1CCCO1)S(=O)(=O)c1ccc(Cl)cc1)OCCO3 (configuration not stated),7%,/,1.1,0.013,-4.2*,2.6*,614,269
Cc1ccc2[nH]c(=O)c(-c3nc4cc(C)ccn4c3NCc3ccco3)cc2c1,7%,/,1.1,0.097,-3.3*,1.1,412,217
O=C1/C(=N/n2cnnc2)c2ccccc2N1Cc1ccccc1,3%,/,1,-1,0.036,1,/,/
COc1c(C)cc(Br)cc1C(=O)O,3%,21,1.1,0.48,-13*,1.1,710,203
CCN1CCN(Cc2cc(=O)oc3cc(C)cc(C)c23)CC1,7%,/,1.1,-2.1,-1.2*,1.1,461*,253
NCCCC(=O)N1c2ccccc2Sc2ccccc21,1%,/,1,-0.041,-13*,1.1,59*,244
CCCCOc1ccc(CN2CCCCC2)cc1,2%,/,1,-0.26,-5.1*,1.1,283*,262
C/C(=N\O)c1c(C)c2ccccc2n1C,4%,/,1,0.89,-2,1.1,/,/
SMILES,NADH coupling,mHtt clearance,Abs 340nm,M1 agonist,M1 antag,Autofluor 339,M1 antag confirm,mGluR4 antag
COc1ccc(CCN2C(=O)CC(Sc3ncccc3C(=O)O)C2=O)cc1OC (configuration not stated),5%,14,1.1,0.37,-2.4*,1.1,716,180
O=C(Nc1ccc(S(=O)(=O)N2CCc3ccccc3C2)cc1)C1CCCO1 (configuration not stated),6%,/,1,-0.1,-0.049,1.1,/,/
CCn1cc(C(=O)OCC(=O)N(C)C2CCS(=O)(=O)C2)c(=O)c2ccc(C)nc21 (configuration not stated),10%,/,1,-0.47,1,0.95,/,/
COC(=O)c1[nH]c2cc(OC)ccc2c1NC(=O)CCN1CCN(Cc2ccc3c(c2)OCO3)CC1,4%,/,1.1,-0.15,-1.7,1.4,/,/
CCOc1cc(C)nc(N2CCN(C3CCCCC3)CC2)n1,4%,/,1,0.18,-3.3*,1,444*,253
Cc1ccc(-c2nc3cc(NS(=O)(=O)c4ccc(C)cc4)ccc3o2)cc1,/,34,/,/,/,/,/,/
O=C(NC1CCCCC1)C(c1ccccc1)N1CCCC1 (configuration not stated),3%,/,1.1,0,-13*,1.1,121*,251
CN(C)c1ccc(C(c2nnnn2CCOC(=O)Nc2ccc(Cl)cc2)N2CCOCC2)cc1 (configuration not stated),7%,14,1,-0.11,-0.51,1.1,/,/
O=c1c2[nH]c3ccccc3c2ncn1CCN1CCNCC1,9%,/,1,0.2,-3.1*,1.3,719,230
COC(=O)C1=CN(C2CC2)C=C(C(=O)OC)C1c1ccc(C(=O)OC)cc1,2%,/,1.1,-0.58,-5.9*,2.1*,188*,183
Cn1c(=O)cc(SCC(=O)N2CCN(Cc3ccc4c(c3)OCO4)CC2)c2ccccc21,9%,60,1,0.46,-2.1*,1.2,474*,195
C=CCNc1nc(N2CCCC2)nc2ccccc12,19%,-83,1.1,-0.83,-3.4*,2.7*,581,265
C=CCc1ccc(OCCCCCN2CCOCC2)c(OC)c1,15%,1,1,0.7,-7*,1.1,102*,227
CCCCC(NC(C)=O)c1nc2ccccc2n1CCCC (configuration not stated),1%,/,1,0.76,-0.00096,1,/,/
COc1ccc(-c2noc(Cc3ccccc3OC)n2)cc1,2%,/,1,-0.012,-0.39,1.1,/,/
COc1ccc(N2C(=O)C3CCCN3C2c2cc(OC)c(OC)c(OC)c2)cc1 (configuration not stated),2%,-13,1.1,0.21,-2.1*,1.1,645,216
CCN(CC)C(=O)c1cccc(-c2ccc(OC)cc2)c1,7%,-33,1.1,-0.6,-2.2*,1.1,622,247
CC(C)Nc1nc2n(c(=O)n1)CCN2C(C)C,5%,32,1,-0.85,0.81,1.1,/,/
Cc1cccc2cc(CN(Cc3nnnn3C3CCCCC3)C3CCCC3)c3nnnn3c12,/,-37,/,/,/,/,/,/
